Data reported in PubChem BioAssay (EPA / NIEHS).
Values joined by “and” are separate entries in the source; they are usually repeats but may differ in a detail not shown here. Equal entries are not always repeated. Inconclusive results are not listed. Active and inactive are the calls of the source. Rule for the calls, unless noted: active = hit-call score of the fitted dose curve at least 0.9, where 1 is the maximum; inactive = score below 0.9.

How the values were obtained:
[1] = read-out: Nuclear factor erythroid 2-related factor 2 (Homo sapiens) (UniProt Q16236); test: LTEA_HepaRG_NFE2L2: Life Technologies and Expression Analysis (LTEA) Assay for Nuclear factor erythroid 2-related factor 2 (NFE2L2) Transcription Factor using HepaRG (AID 2283527); conditions: mRNA level, 48 h; actives raise or lower the signal
In short: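 HepaRG, 48 h dosing, 8-pt half-log series from 100 uM in 0.5% DMSO, duplicates. Read-out: NFE2L2 mRNA by qRT-PCR (ACTB/GAPDH/POLR2A normalization). Bidirectional curve fit vs DMSO baseline.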

[2] = read-out: succinate dehydrogenase complex iron sulfur subunit B (SDHB), SDHB (gene 6390); test: LTEA_HepaRG_SDHB: Life Technologies and Expression Analysis (LTEA) Assay for succinate dehydrogenase complex iron sulfur subunit B (SDHB) using HepaRG (AID 2283528); conditions: mRNA level, 48 h; actives raise or lower the signal
In short: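 HepaRG, 48 h exposure, 8-pt half-log series from 100 uM in 0.5% DMSO, duplicates. Readout: SDHB mRNA by Fluidigm qRT-PCR vs housekeeping genes; bidirectional fit relative to DMSO.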

[3] = read-out: Signal transducer and activator of transcription 3 (Homo sapiens) (UniProt P40763); test: LTEA_HepaRG_STAT3: Life Technologies and Expression Analysis (LTEA) Assay for Signal transducer and activator of transcription (STAT3) using HepaRG (AID 2283529); conditions: mRNA level, 48 h; actives raise or lower the signal
In short: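 HepaRG, 48 h exposure, 8-pt half-log series (top 100 uM), 0.5% DMSO vehicle, duplicates. Readout: STAT3 transcript by Fluidigm qRT-PCR, housekeeping-normalized; bidirectional fit vs DMSO baseline.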

[4] = read-out: solute carrier (SLCO1B1), SLCO1B1 (gene 10599); test: LTEA_HepaRG_SLCO1B1: Life Technologies and Expression Analysis (LTEA) Assay for solute carrier (SLCO1B1) using HepaRG (AID 2283530); conditions: mRNA level, 48 h; actives raise or lower the signal
In short: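 Gain or loss of SLCO1B1 mRNA is fitted against the 0.5% DMSO vehicle in human HepaRG liver cells treated 48 h at up to 100 uM in half-log steps. Expression comes from qRT-PCR normalized to endogenous controls.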

[5] = read-out: sulfotransferase 2A1 (SULT2A1), SULT2A1 (gene 6822); test: LTEA_HepaRG_SULT2A1: Life Technologies and Expression Analysis (LTEA) Assay for sulfotransferase 2A1 (SULT2A1) using HepaRG (AID 2283531); conditions: mRNA level, 48 h; actives raise or lower the signal
In short: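 Cells were plated and cultured 48 h, switched to serum-free induction medium, then dosed in duplicate for 48 h (8 concentrations, max 100 uM). RNA was isolated and SULT2A1 expression measured by qRT-PCR; gain or loss of signal fitted relative to DMSO.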

[6] = read-out: Transforming Growth Factor (TGFA), TGFA (gene 7039); test: LTEA_HepaRG_TGFA: Life Technologies and Expression Analysis (LTEA) Assay for Transforming Growth Factor (TGFA) using HepaRG (AID 2283532); conditions: mRNA level, 48 h; actives raise or lower the signal
In short: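 qRT-PCR read-out of TGFA transcript, normalized to three housekeeping genes, fitted bidirectionally against 0.5% DMSO baseline. Human HepaRG cultures received chemicals for 48 h at eight half-log concentrations, top 100 uM.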

[7] = read-out: Transforming Growth Factor (TGFB1), TGFB1 (gene 7040); test: LTEA_HepaRG_TGFB1: Life Technologies and Expression Analysis (LTEA) Assay for Transforming Growth Factor (TGFB1) Transporter using HepaRG (AID 2283533); conditions: mRNA level, 48 h; actives raise or lower the signal
In short: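 Expression change of TGFB1 in human HepaRG cells is measured after a 48 h chemical exposure, up to 100 uM in 0.5% DMSO vehicle. Curves are fitted in both directions relative to the DMSO baseline.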

[8] = read-out: TIMP1, TIMP1 (gene 7076); test: LTEA_HepaRG_TIMP1: Life Technologies and Expression Analysis (LTEA) Assay for TIMP1 using HepaRG (AID 2283534); conditions: mRNA level, 48 h; actives raise or lower the signal
In short: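 We dosed human liver HepaRG cultures for 48 hours with up to 100 uM test chemical and measured TIMP1 expression by qRT-PCR. Activity in either direction is fitted relative to the 0.5% DMSO vehicle.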

[9] = read-out: Tumor necrosis factor receptor 1 (TNFRSF1A), TNFRSF1A (gene 7132); test: LTEA_HepaRG_TNFRSF1A: Life Technologies and Expression Analysis (LTEA) Assay for Tumor necrosis factor receptor 1 (TNFRSF1A) using HepaRG (AID 2283535); conditions: mRNA level, 48 h; actives raise or lower the signal
In short: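 Expression of TNFRSF1A in human HepaRG liver cells was measured by qRT-PCR 48 h after chemical dosing (maximum 100 uM). Bidirectional curve fitting used 0.5% DMSO as baseline.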

[10] = read-out: Thyroid Hormone Responsive (THRSP), THRSP (gene 7069); test: LTEA_HepaRG_THRSP: Life Technologies and Expression Analysis (LTEA) Assay for Thyroid Hormone Responsive (THRSP) using HepaRG (AID 2283536); conditions: mRNA level, 48 h; actives raise or lower the signal
In short: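 qRT-PCR read-out (Fluidigm TaqMan), housekeeping-normalized (ACTB/GAPDH/POLR2A). HepaRG, 48 h chemical exposure, 8-pt half-log series from 100 uM in 0.5% DMSO, duplicates. Bidirectional curve fit vs 0.5% DMSO baseline.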

[11] = read-out: Cellular tumor antigen p53 (Homo sapiens) (UniProt P04637); test: LTEA_HepaRG_TP53: Life Technologies and Expression Analysis (LTEA) Assay for Tumor Protein P53 (TP53) using HepaRG (AID 2283537); conditions: mRNA level, 48 h; actives raise or lower the signal
In short: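 HepaRG, 48 h exposure, top 100 uM, half-log 8-point, 0.5% DMSO vehicle, duplicates. Read: TP53 mRNA by TaqMan qRT-PCR, normalised to ACTB/GAPDH/POLR2A; bidirectional fit vs DMSO.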

[12] = read-out: UDP glucuronosyltransferase (UGT1A1), UGT1A1 (gene 54658); test: LTEA_HepaRG_UGT1A1: Life Technologies and Expression Analysis (LTEA) Assay for UDP glucuronosyltransferase (UGT1A1) using HepaRG (AID 2283538); conditions: mRNA level, 48 h; actives raise or lower the signal
In short: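 Cells are plated, cultured 48 h, switched to serum-free induction medium, then dosed 48 h at eight concentrations (max 100 uM, 0.5% DMSO). RNA is isolated and UGT1A1 expression measured by qRT-PCR; changes versus DMSO are fitted in both directions.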

[13] = read-out: UDP glucuronosyltransferase (UGT1A6), UGT1A6 (gene 54578); test: LTEA_HepaRG_UGT1A6: Life Technologies and Expression Analysis (LTEA) Assay for UDP glucuronosyltransferase (UGT1A6) using HepaRG (AID 2283539); conditions: mRNA level, 48 h; actives raise or lower the signal
In short: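 Endpoint is UGT1A6 transcript induction or loss in a human liver cell line, quantified by TaqMan qRT-PCR 48 h after dosing. Concentrations ran from 100 uM downward in half-log steps in 0.5% DMSO; activity was fitted in both directions versus vehicle.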

[14] = read-out: X-box binding protein 1 (XBP1), XBP1 (gene 7494); test: LTEA_HepaRG_XBP1: Life Technologies and Expression Analysis (LTEA) Assay for X-box binding protein 1 (XBP1) using HepaRG (AID 2283540); conditions: mRNA level, 48 h; actives raise or lower the signal
In short: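 Human HepaRG monolayers receive test chemical for 48 h across an eight-point half-log series starting at 100 uM. XBP1 mRNA gain or loss is scored against DMSO by qRT-PCR.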

[15] = LTEA_HepaRG_LDH_cytotoxicity: Cytotoxicity Assessment in the Life Technologies and Expression Analysis (LTEA) Assay (AID 2283563; active = hit-call score of the fitted dose curve at least 0.9, where 1 is the maximum;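 for AC50: LDH activity released into spent culture medium as a marker of cell death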)
In short: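 Human HepaRG hepatic cells are treated with test chemicals for 48 h at up to 100 uM in 0.5% DMSO. Cytotoxicity is scored from medium LDH against the vehicle control.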

[16] = ATG_XTT_Cytotoxicity: Cytotoxicity Assessment in the Attagene TRANS-FACTORIAL HepG2 Assay (AID 2283584; active = hit-call score of the fitted dose curve at least 0.9, where 1 is the maximum;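 for AC50: XTT signal for cell number as viability in transfected HepG2 cells; cells exposed to compound for 24 h before reading; active means loss of viability signal versus DMSO baseline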)
In short: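 Transfect HepG2 with GAL4-UAS reporter units, dose compound, incubate 24 h, then measure viable cell number by XTT. Fit concentration response against DMSO baseline.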

[17] = TOX21_p53_BLA_p2_viability: Viability Assessment in the Tox21 HCT-116 p53 Agonism Beta-lactamase Assay, Phase 2 (AID 2283591; active = hit-call score of the fitted dose curve at least 0.9, where 1 is the maximum;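 note: compound exposure lasted 16 h at 37 °C; actives lower the ATP signal meaning cytotoxicity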)
In short: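 HCT116 p53-bla cells, 4000/well, dosed after 5 h plating (217-fold dilution of DMSO stocks) and incubated 16 h at 37C. Viability taken as cellular ATP by CellTiter-Glo luminescence after 30 min RT; signal loss marks cytotoxicity.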

[18] = target: Cellular tumor antigen p53 (Homo sapiens) (UniProt P04637); test: TOX21_p53_BLA_p2_ratio: Tox21 HCT-116 p53 Agonism Beta-lactamase Assay, Ratio, Phase 2 (AID 2283592; active = hit-call score of the fitted dose curve at least 0.9, where 1 is the maximum)
Chain of Cellular tumor antigen p53 (Homo sapiens) (P04637 whole entry, looked up): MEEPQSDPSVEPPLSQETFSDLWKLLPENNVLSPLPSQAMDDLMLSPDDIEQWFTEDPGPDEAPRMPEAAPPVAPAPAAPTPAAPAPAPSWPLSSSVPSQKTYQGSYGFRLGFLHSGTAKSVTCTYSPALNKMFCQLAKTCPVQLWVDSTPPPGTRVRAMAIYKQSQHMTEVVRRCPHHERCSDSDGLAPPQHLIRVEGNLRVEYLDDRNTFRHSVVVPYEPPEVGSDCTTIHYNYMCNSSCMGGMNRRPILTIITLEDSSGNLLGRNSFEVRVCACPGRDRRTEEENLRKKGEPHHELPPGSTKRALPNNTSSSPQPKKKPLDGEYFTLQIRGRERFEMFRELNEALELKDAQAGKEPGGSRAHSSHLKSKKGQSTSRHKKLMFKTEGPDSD
In short: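 Cleaved-to-uncleaved substrate ratio (460 vs 530 nm) measured in HCT116 cells with an inducible beta-lactamase reporter linked to p53 activity. Compounds incubated 16 h at 37C before 2 h room-temperature CCF4-AM loading.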

[19] = target: Cellular tumor antigen p53 (Homo sapiens) (UniProt P04637); test: TOX21_p53_BLA_p3_ratio: Tox21 HCT-116 p53 Agonism Beta-lactamase Assay, Ratio, Phase 3 (AID 2283596; active = hit-call score of the fitted dose curve at least 0.9, where 1 is the maximum)
In short: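 Cells were seeded at 4000/well, rested 5 h at 37C, then dosed with DMSO compound solutions (217-fold dilution) for 16 h. CCF4-AM substrate was loaded for 2 h at room temperature, and the 460/530 nm emission ratio was fitted for gain of signal versus DMSO.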

Measured: AC50

Chain of Signal transducer and activator of transcription 3 (Homo sapiens) (P40763 whole entry, looked up): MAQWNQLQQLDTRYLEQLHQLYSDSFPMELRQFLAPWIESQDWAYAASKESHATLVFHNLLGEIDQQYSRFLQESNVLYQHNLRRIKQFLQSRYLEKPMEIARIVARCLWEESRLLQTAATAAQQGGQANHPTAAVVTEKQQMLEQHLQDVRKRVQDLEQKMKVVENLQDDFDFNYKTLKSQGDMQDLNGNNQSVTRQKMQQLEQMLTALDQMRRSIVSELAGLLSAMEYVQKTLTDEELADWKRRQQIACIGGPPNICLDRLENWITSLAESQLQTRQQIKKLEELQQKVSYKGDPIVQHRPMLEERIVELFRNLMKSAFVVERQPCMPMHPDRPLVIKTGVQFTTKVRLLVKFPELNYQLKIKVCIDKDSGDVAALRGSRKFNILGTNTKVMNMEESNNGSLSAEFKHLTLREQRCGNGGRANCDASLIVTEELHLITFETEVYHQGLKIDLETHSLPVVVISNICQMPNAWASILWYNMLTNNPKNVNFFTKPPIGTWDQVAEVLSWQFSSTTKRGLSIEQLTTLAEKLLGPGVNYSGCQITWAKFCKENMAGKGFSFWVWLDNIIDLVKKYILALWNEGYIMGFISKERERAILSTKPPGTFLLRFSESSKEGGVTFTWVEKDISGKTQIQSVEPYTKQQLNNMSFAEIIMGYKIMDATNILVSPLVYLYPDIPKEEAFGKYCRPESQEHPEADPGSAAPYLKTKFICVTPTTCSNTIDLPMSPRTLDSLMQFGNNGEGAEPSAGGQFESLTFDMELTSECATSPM
Chain of Nuclear factor erythroid 2-related factor 2 (Homo sapiens) (Q16236 whole entry, looked up): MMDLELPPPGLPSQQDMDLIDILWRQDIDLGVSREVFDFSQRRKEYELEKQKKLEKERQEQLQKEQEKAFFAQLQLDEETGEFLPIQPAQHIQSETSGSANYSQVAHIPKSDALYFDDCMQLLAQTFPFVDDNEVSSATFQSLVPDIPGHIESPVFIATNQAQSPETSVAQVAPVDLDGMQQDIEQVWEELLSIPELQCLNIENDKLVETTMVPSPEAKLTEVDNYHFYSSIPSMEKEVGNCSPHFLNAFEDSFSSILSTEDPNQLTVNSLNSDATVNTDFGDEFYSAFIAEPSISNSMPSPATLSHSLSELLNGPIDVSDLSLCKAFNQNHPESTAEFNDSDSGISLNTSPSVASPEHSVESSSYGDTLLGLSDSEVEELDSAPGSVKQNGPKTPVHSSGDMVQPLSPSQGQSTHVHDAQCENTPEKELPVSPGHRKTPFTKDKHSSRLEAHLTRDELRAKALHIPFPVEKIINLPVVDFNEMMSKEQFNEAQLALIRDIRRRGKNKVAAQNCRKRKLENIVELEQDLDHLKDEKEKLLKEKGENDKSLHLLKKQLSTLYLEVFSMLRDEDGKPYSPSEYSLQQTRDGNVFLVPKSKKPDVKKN

O=C(O)Cc1cc(I)c(Oc2cc(I)c(O)c(I)c2)c(I)c1
active: [1] 54.9 µM | [2] 62.9 µM | [4] 56.2 µM | [5] 52.4 µM | [7] 56.4 µM | [9] 55.3 µM | [10] 56 µM | [11] 59.1 µM | [12] 61.5 µM | [13] 62.2 µM | [15] 61.9 µM | [17] 24.1 µM | [19] 28.2 µM
inactive: [3] | [6] | [8] | [14] | [16] | [18]

Oc1cc2ccccc2c2ccccc12
active: [16] 16.6 µM and 16.3 µM | [17] 15.2 µM | [19] 13.6 µM
not listed: [14] | [18]
inactive: all other assays above

CN1CCN(c2ccccc2/C=C2\SCCN(c3ccc(Cl)c(Cl)c3)C2=O)CC1
active: [1] 79.5 µM | [5] 93.2 µM | [6] 96.2 µM | [7] 93.4 µM | [9] 95.5 µM | [12] 50 µM | [15] 69.7 µM
not listed: [14] | [16] | [18]
inactive: all other assays above

C=C(C)C(=O)OCCC(F)(F)C(F)(F)C(F)(F)C(F)(F)C(F)(F)C(F)(F)F
not listed: [14] | [17] | [18]
inactive: all other assays above
